The source of these data is PubChem BioAssay (EPA / NIEHS).

By AC50 is commonly meant the concentration at which the activity in the assay is half-maximal.

Calls of active or inactive are those of the source. How the source made its calls: active means hit-call score of the fitted dose curve at least 0.9, where 1 is the maximum; inactive means score below 0.9.

The target of this assay is Paired box protein Pax-6 (Homo sapiens) (UniProt P26367). Description: ATG_Pax6_CIS: Attagene CIS-FACTORIAL HepG2 Assay for human Paired Box 6 (PAX6) (AID 2282956). The settings on record: HepG2 CIS-FACTORIAL PAX6 reporter transcription, RNA readout; actives raise or lower the signal. The protocol: ATG_CIS is a cell-based, multiplexed-readout assay that uses HepG2, a human liver cell line, with measurements taken at 24 hours after chemical dosing in a 24-well plate.ATG_Pax6_CIS is one of 52 assay component(s) measured or calculated from the ATG_CIS assay. It is designed to make measurements of mRNA induction, a form of inducible reporter, as detected with fluorescence intensity signals by Reverse transcription polymerase chain reaction (RT-PCR) and Capillary electrophoresis technology.Data from the assay component ATG_Pax6_CIS was analyzed into 1 assay endpoint. This assay endpoint, ATG_Pax6_CIS, was analyzed with bidirectional fitting relative to DMSO as the negative control and baseline of activity. Using a type of inducible reporter, measures of mRNA for gain or loss-of-signal activity can be used to understand the reporter gene at the transcription factor-level as they relate to the gene PAX6. Furthermore, this assay endpoint can be referred to as a primary readout, because this assay has produced multiple assay endpoints where this one serves a reporter gene function. To generalize the intended target to other relatable targets, this assay endpoint is annotated to the dna binding intended target family, where the subfamily is paired box protein.
Paired box protein Pax-6 (Homo sapiens), sequence (P26367 whole entry, looked up): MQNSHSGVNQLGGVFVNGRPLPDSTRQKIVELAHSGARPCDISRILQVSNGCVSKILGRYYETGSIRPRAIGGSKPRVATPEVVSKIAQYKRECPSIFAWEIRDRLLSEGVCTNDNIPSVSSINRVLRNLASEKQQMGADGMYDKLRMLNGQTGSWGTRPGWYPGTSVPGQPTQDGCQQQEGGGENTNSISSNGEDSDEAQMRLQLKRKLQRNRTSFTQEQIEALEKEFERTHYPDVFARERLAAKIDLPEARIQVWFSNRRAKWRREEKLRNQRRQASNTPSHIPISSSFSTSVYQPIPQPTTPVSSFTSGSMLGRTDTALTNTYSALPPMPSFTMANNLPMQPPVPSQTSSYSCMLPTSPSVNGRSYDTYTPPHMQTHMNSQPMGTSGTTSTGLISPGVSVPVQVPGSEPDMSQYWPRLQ
Human liver HepG2 cells are transiently transfected with multiple reporter transcription units (MRTUs) in 6-well plates using FuGene 6 reagent (Roche; 3 ml FuGene/1 mg DNA). The MRTU constructs are regulated by a cis-regulating element (promoter). […] A major difference between the CIS and TRANS system is that in CIS activities of endogenous TFs are measured, whereas the TRANS assay evaluates changes in activities of exogenous, chimeric NR-Gal4 proteins. […] At the end of 24 hour incubation, total RNA was isolated using TriZol reagent (Invitrogen). The isolated RNA is then reverse-transcribed using oligo(dT) primer and Mo-MLV reverse transcriptase (Invitrogen) with DNAse I (Ambion) treatment for 30 min. The one-tenth of the produced cDNA was amplified by PCR using Taq DNA polymerase (Invitrogen) and two reporter sequence-specific primers. The PCR products were fluorescently labeled by primer extension with 6-arboxyfluorescein (6-FAM) 5'-labeled reporter sequence-specific primer (2 min at 95 C, 20 s at 68 C and 10 min at 72 C) and these products were digested with 5U of HpaI (New England Biolabs) for 2h at 37 C. The fragments were purified using Qiaquick PCR columns (Qiagen), analyzed on an ABI 3130xL genetic analyzer (Applied Biosystems) with peak positions identified by using a set of X-rhodamine (ROX)-labeled MapMarker1000 molecular weight standards (BioVentures). The raw capillary electrophoresis data was processed using Attagraph software (Attagene).
With `O=C(O)C1(c2ccc3c(c2)OC[C@H](Cc2ccc(-c4ccccc4)cc2)[C@H]3O)CCCC1`, the outcome was inactive.
Same read-out and setting: the value for `Oc1c(Br)cc(Br)cc1Br` was “inactive”; that for `Cc1cccc(N=Nc2ccc(N(C)C)cc2)c1` was “inactive”; that for `Oc1cccc(-c2ccccc2)c1` was “inactive”.
Take `O=C(Nc1ccc(Br)cc1)c1cc(Br)cc(Br)c1O`: the AC50 is 93.2 µM (active).
Regarding `CCN(CCO)CCO`, the outcome was inactive.
As to `Cc1cc(C(C)(C)c2ccc(O)c(C)c2)ccc1O`, the AC50 is 50 µM (active).
Turning to `Nc1ccc(N)cc1`, the outcome was inactive.
For the compound `CCOC(=O)C(SP(=S)(OC)OC)c1ccccc1` (stereo not given), the compound was called inactive.
The same measure, in the same setting: the value for `CC[N+](CC)(CC)CC` was “inactive”.
On to `CCCCN(CCCC)C(=S)S`, for which the half-maximal activity concentration (AC50) was 100 µM (active).
`Cc1c([N+](=O)[O-])c(C)c([N+](=O)[O-])c(C(C)(C)C)c1[N+](=O)[O-]`: the outcome was inactive.
Regarding `CC(C)CC(C)(c1ccc(O)cc1)c1ccc(O)cc1`, the AC50 is 17.2 µM (active).
Still for that read-out and setting: under `O=C(CCl)Nc1ccccc1` stands 72.6 µM (active).
For `CC(C)C(C)(N)C#N` (stereo not given), the compound was classed as inactive.
The same measure, in the same setting: under `CN(C)CCN(C)C` stands “inactive”.
As for `COP(=S)(OC)Oc1cc(Cl)c(I)cc1Cl`, the AC50 was 33.4 µM (active).
With `C=CCc1ccccc1O`, the result was inactive.
On the same count and under the same terms, the value for `CC(C)O.CC(C)O.OCCN(CCO)CCO.OCCN(CCO)CCO.[Ti]` was “inactive”; that for `O=C(O)COc1cc(Cl)c(Cl)cc1Cl` was “inactive”.
On the same count and under the same terms, the value for `COC(=O)c1cc(Oc2ccc(Cl)cc2Cl)ccc1[N+](=O)[O-]` was “inactive”; that for `O=c1nc(O)n(Cl)c(=O)n1Cl` was “inactive”.
In the case of `ClCCN1CCOCC1`, the compound was classed as inactive.
The same measure, in the same setting: under `Brc1ccc(Br)cc1` stands “inactive”; under `COc1ccc([N+](=O)[O-])cc1O`, “inactive”; under `C=C(C)[C@@H]1CC=C(C=O)CC1`, “inactive”.
The same measure, in the same setting: the value for `CCOP(=S)(OCC)SCSc1cc(Cl)ccc1Cl` was “inactive”.
On the same count and under the same terms, under `CS(=O)(=O)c1ccc(C(=O)C2C(=O)CCCC2=O)c(Cl)c1COCC(F)(F)F` stands “inactive”.
`OCCN(CCO)CCO`: the compound was called inactive.
Same read-out and setting: the value for `CCN(CC)C(=O)C(Cl)=C(C)OP(=O)(OC)OC` was “inactive”; that for `C=C(C)C(=O)OCCCCOC(=O)C(=C)C` was “inactive”.
On the same count and under the same terms, the value for `O=C(O)COc1ccc(Cl)cc1` was “inactive”; that for `COc1ccc(N)cc1` was “inactive”.
The same measure, in the same setting: under `CC(C)[N+](=O)[O-]` stands “inactive”; under `CC(C)[C@@H](Nc1ccc(C(F)(F)F)cc1Cl)C(=O)OC(C#N)c1cccc(Oc2ccccc2)c1` (stereo not given in full), “inactive”.
Turning to `CCCCCCCCCCBr`, the call was inactive.
Same read-out and setting: under `CC(C)(c1ccccc1)c1cc(-n2nc3ccccc3n2)c(O)c(C(C)(C)c2ccccc2)c1` stands “inactive”.
On the same count and under the same terms, the value for `CCCCCCCCCCCCCl` was “inactive”.
The same measure, in the same setting: the value for `Nc1c(Oc2ccccc2)cc(O)c2c1C(=O)c1ccccc1C2=O` was “inactive”; that for `O=S1OC[C@@H]2[C@H](CO1)[C@]1(Cl)C(Cl)=C(Cl)[C@@]2(Cl)C1(Cl)Cl` (stereo not given in full) was “inactive”.
